VCAM1 pot: TNF alpha stimulated VCAM1 expression potentiation; HUVEC TNFa-stimulated VCAM-1 immunofluorescence, high-content imaging; scaled per plate to unstimulated/TNFa-only wells; activation, % at 2 µM; 0.19% of 93,000 active; AID 808;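 active = activation above the screen mean plus 3 SD, with well images confirming the hit on visual review, cut at about 28% in these data, passing the limit was not always enough; inconclusive = activation above that limit but images do not confirm it; inactive = activation not above that limit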;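 note: signal is the number of cytoplasmic VCAM-1 stained grains per positive cell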
VCAM1 pot confirm: potentiators of TNFa-induced VCAM1 expression, confirmation, imaging, HUVEC, triplicate retest | HUVEC TNFa-stimulated VCAM-1 immunofluorescence imaging | 230 tested, under 10 active | AID 1034 | shares compounds with VCAM1 pot | activation, % at 2 µM;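 active = activation above 30% in triplicate retests at 2 µM, then confirmed by visual review of the well images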
Of the large screens only hits and unclear results are named; the others gave an inactive call (follow-up assays come after a bar, where shown). The entries come from a sample that favours hits as a whole.

Cc1nc2ccccc2n1CC(O)COC1CCCCC1 (configuration not stated)	none
COc1ccc2c(c1OC)C(=O)OC2Nc1ccccn1 (configuration not stated)	VCAM1 pot 54 | VCAM1 pot confirm inactive
Cn1nc(-c2ccc(C(=O)N3CCN(c4ccccc4)CC3)cc2)c2ccccc2c1=O	none
CN(C)CC(C)(C)CNS(=O)(=O)c1ccc(Cl)c(Cl)c1	none
Cc1ccc(-c2nnc(SCC(C)C)n2C)cc1	none
O=C(COC(=O)CCS(=O)(=O)c1ccc(Cl)cc1)NC1CCCCC1	VCAM1 pot 54 | VCAM1 pot confirm inactive
O=c1[nH]c2cc3c(cc2cc1C(c1nnnn1C1CCCCC1)N1CCSCC1)OCCO3 (configuration not stated)	none
COC(=O)Cn1cc(C(=O)C2CC2)c2ccccc21	VCAM1 pot 54 | VCAM1 pot confirm inactive
CC(C)[C@H](NC(=O)OC(C)(C)C)c1nnc(SCc2cccc(F)c2)o1	none
S=C(NN=C1CCCCCC1)Nc1ccc(Cl)cc1	VCAM1 pot 35 | VCAM1 pot confirm inactive
O=C(COc1cccc(C(F)(F)F)c1)Nc1ccc(S(=O)(=O)N2CCCC2)cc1	none
CCOc1ccc(S(=O)(=O)NCCC(=O)NCc2ccco2)cc1	none
CCOC(=O)c1cc(NC(=O)c2c(C)noc2C)cc(C(=O)OCC)c1	none
Cc1ccc(N(C)C(=O)N2CCN(S(=O)(=O)c3ccc(C)c(C)c3)CC2)cc1	none
COC(=O)c1ccc(CNC(=O)CSc2nc3sc(C)c(C)c3c(=O)n2C)o1	none
CC(C)c1ccc(NC(=O)C(c2ccccc2)N2CCC3(CC2)OCCO3)cc1 (configuration not stated)	none
Cc1ccc(S(=O)(=O)NCC(c2cccnc2)N(C)C)cc1 (configuration not stated)	none
CC(C)(C)C(=O)/C(=C\c1cccc([N+](=O)[O-])c1)n1cncn1	none
CCCCCCc1cc2cc(C(=O)NCc3ccccc3)c(=N)oc2cc1O	VCAM1 pot 51 | VCAM1 pot confirm inactive
O=C(CN(Cc1ccc(F)cc1)S(=O)(=O)c1ccccc1)N1CCCCC1	none
C/C(Sc1nnc(Cc2ccccc2)o1)=C(/O)c1ccccc1	none
CCNc1nc(NC(C)C)nc(Oc2ccc(OCCOc3ccc(C)cc3)nn2)n1	VCAM1 pot 38 | VCAM1 pot confirm inactive
CCOC(=O)Cc1csc(NC(=O)COc2ccccc2OCC)n1	none
Cc1n[nH]c(=S)c2nn(-c3ccccc3F)c(C)c12	VCAM1 pot 55 | VCAM1 pot confirm inactive
CCOC(=O)c1cccc(NC(=O)C(C)N2C(=O)c3ccccc3C2=O)c1 (configuration not stated)	VCAM1 pot 36 | VCAM1 pot confirm inactive
Cc1ccc(N2C(=O)c3ccc(C(=O)N4CCN(c5cccc(C)c5C)CC4)cc3C2=O)cc1	none
CCOc1ccccc1C1CC(c2ccc(F)cc2)Nc2nc(N)nn21 (configuration not stated)	none
COC(=O)c1cc(C#N)c(Oc2ccc(F)cc2)nc1C	none
CCC(C)(C)n1nnnc1CN1CCC(O)(c2cccc(C(F)(F)F)c2)CC1	none
N#Cc1cc(Oc2ccccc2)c(-n2nnc3ccccc32)cc1C#N	none
N#Cc1ccccc1Sc1ccccc1C(=O)Nc1ccccc1	none
O=C(c1ccc(-c2ccccc2)cc1)N1CCN(c2ncccn2)CC1	VCAM1 pot inconclusive | VCAM1 pot confirm inactive
CCOC(=O)c1cc2nc(Nc3ccc(OC)cc3)sc2s1	none
NS(=O)(=O)c1ccc(CCNC(=O)C2CCCCC2)cc1	VCAM1 pot 33 | VCAM1 pot confirm inactive
CCOc1ccc(Oc2ccc(-c3nnc(-c4ccccc4)o3)cc2[N+](=O)[O-])cc1	none
COC(=O)c1sc(=S)n(-c2cccc(Cl)c2)c1N	none
COc1cccc(OC)c1NC(=O)CN1CCC(NC(=O)c2cccc(F)c2)CC1	none
CN(C)c1oc(-c2cccs2)nc1C#N	none
O=C(O)c1cc2ccc3ccccc3c2oc1=O	none
CCN(CC)S(=O)(=O)c1ccc(NC(=O)C(C)N(c2ccccc2)S(C)(=O)=O)cc1 (configuration not stated)	none
COc1ccc(/C=N/N=C2/NC(=O)C(c3ccccc3)(c3ccccc3)S2)cc1	none
O=C(Cn1c(=O)sc2ccccc21)Nc1ccc(S(=O)(=O)N2CCCCC2)cc1	none
Cc1ccc(-n2nnc3c(SCC(=O)N4CCN(c5ccccc5)CC4)ncnc32)cc1	none
CCCn1nc([N+](=O)[O-])c(C(C#N)c2nc3ccccc3s2)c(Cl)c1=O (configuration not stated)	none
C1CSC2(N1)C1CC3CC2CC(C1)C31NCCS1 (configuration not stated)	none
NC(=O)c1cccc(S(=O)(=O)N2CC(c3ccccc3)CC2=O)c1 (configuration not stated)	none
CCOC(=O)Cn1nc(/C=C/c2ccc(C(C)C)cc2)ccc1=O	none
CCN1C(=O)/C(=C/C=C2/SCCN2C)SC1=S	none
COc1ccccc1C(=O)NCc1ccccc1	none
CCc1nnc(NC(=O)CSc2nnc(CSc3nc(C)cc(C)n3)o2)s1	none
C=CCn1c(COc2ccc3c(c2)CCCC3)nnc1SCC(=O)Nc1cccc(SC)c1	none
O=c1[nH]c(NCc2ccco2)nnc1Cc1ccccc1Cl	none
O=C(O)C1CCN(S(=O)(=O)/C=C/c2ccccc2)CC1	none
CCOc1ccccc1NC(=O)C1CC2CCCC(C1)C2=O (configuration not stated)	none
CC1Cc2ccccc2N1C(=O)COc1nc2ccccc2nc1N1CCOCC1 (configuration not stated)	none
Cc1nc2ccccc2n1CC(O)COCC1CC=CCC1 (configuration not stated)	VCAM1 pot inconclusive | VCAM1 pot confirm inactive
CC(Nc1cc(=O)n(C)c(=O)[nH]1)c1ccccc1 (configuration not stated)	none
CC(=O)Nc1ccc(S(=O)(=O)N2CCN(C(=O)c3cccnc3)CC2)cc1	none
COc1ccc(CCNC(=O)C2CCN(S(=O)(=O)N3CCCCCC3)CC2)cc1OC	none
CS(=O)(=O)N1CCCC(C(=O)NCc2ccc(F)cc2Cl)C1 (configuration not stated)	none
COC(=O)C(CC(C)C)NC(=O)c1ccc(F)cc1 (configuration not stated)	none
CCc1nc(C)cn1S(=O)(=O)c1cc(C)c(OC)c(C)c1C	none
O=C(/C=C(\c1ccc(Cl)cc1)n1cncn1)c1ccc(Cl)cc1	none
CC(C)Oc1ccc(C(=O)NCc2ccco2)cc1	none
Cc1cc2ncn(C(=O)N3CCCC3)c2cc1C	none
CC(C)Cn1c(SCC(=O)NC(=O)NC2CCCC2)nc2ccccc21	none
C1=C(CCNCC2CC2)CCCC1	none
O=C(NC1CC1)c1ccc(S(=O)(=O)NCC2CCCCC2)cc1	none
COC(=O)c1cccc(NC(=O)C23CC4CC(C2)CC(n2cncn2)(C4)C3)c1	none
O=C(CN1CCN(CCO)CC1)Nc1ccccc1	none

Compound activity (PubChem BioAssay)
